Our source for the outcome values is PubChem BioAssay (EPA / NIEHS).

The source made the active and inactive calls. Rule for the calls: active = hit-call score of the fitted dose curve at least 0.9, where 1 is the maximum; inactive = score below 0.9.

This experiment can be described thus: CCTE_Harrill_HTTr_Apoptosis_MCF7: CCTE's 6-hour Apoptosis Assessment for the High-Throughput Transcriptomics (HTTr) Platform, in MCF-7 cells cultured in DMEM + 10% fetal bovine serum, Harrill Lab (AID 2284011). From the text:
This is a cell-based assay that evaluates apoptosis using high content imaging to evaluate activation of caspase-3/7 using the CellEvent Caspase 3/7 Green detection reagent in 384-well format.One of seven assay components measured from the CCTE_Harrill_HTTr_Apoptosis assay. This was part of a full screening experiment. This is a cell-based assay that evaluates apoptosis in MCF-7 cells cultured in DMEM + 10% fetal bovine serum. High content imaging is used to evaluate activation of caspase-3/7 using the CellEvent Caspase 3/7 Green detection reagent. Measurements are taken at 6 hours after chemical dosing in 384-well format.The assay component endpoint CCTE_Harrill_HTTr_Apoptosis_MCF7 was analyzed with bidirectional fitting relation to DMSO as the negative control and baseline of activity. Using a type of viability reporter, gain-of-signal activity can be used to evaluate activation of caspase-3/7 using the CellEvent Caspase 3/7 Green detection reagent to understand changes in apoptosis. To generalize the intended target to other relatable targets, this assay endpoint is annotated to cell cycle, where the subfamily is apoptosis.
Chemicals were tested in MCF7 cells in an eight point dilution series with a six hour exposure duration.
For the molecule `O=c1[nH]c(Cl)c(Cl)cc1Cl`, the outcome was inactive.

In the case of `CCCCCCCCCCCCN=C(N)N`, the outcome was inactive.

Consider `C=CC(=O)OCC(CC)CCCC` (stereo not given), for which the result was inactive. The same measure for `O=C1CCO1`: “inactive”; for `CN(C)CCC#N`: “inactive”. For `O=[N+]([O-])c1ccccc1Cl` the value was “inactive”; for `[Cl-].[Cl-].[Cl-].[Gd+3]`, “inactive”; for `CC1(C)[C@H](C(=O)O[C@H](C#N)c2cccc(Oc3ccccc3)c2)[C@@H]1C=C(Br)Br`, “inactive”. As for `CCOP(=O)(OCC)Oc1ccc([N+](=O)[O-])cc1`, the result was inactive.

Turning to `CC(Cc1ccc(C(C)(C)C)cc1)CN1C[C@@H](C)O[C@@H](C)C1` (stereo not given in full), the result was inactive. The same measure for `N#CCCCCC#N`: “inactive”. For `Oc1ccc(C2(c3ccc(O)cc3)CCCCC2)cc1` the value was “inactive”. For `c1cc(OCC2CO2)ccc1Cc1ccc(OCC2CO2)cc1` (stereo not given) the value was “inactive”. Turning to `COc1cccc([C@@]2(O)CCCC[C@@H]2CN(C)C)c1`, the outcome was inactive.

As for `CC(C)[C@@H](C(=O)O[C@@H](C#N)c1cccc(Oc2ccccc2)c1)c1ccc(Cl)cc1`, the result was inactive.

Consider `OC(Cn1cncn1)(c1ccc(F)cc1)c1ccccc1F` (stereo not given), for which the outcome was inactive. For `C=CCN(CC=C)C(=O)C(Cl)Cl` the value was “inactive”. For `Clc1c(Cl)c(Cl)c2c(c1Cl)Oc1c(Cl)c(Cl)c(Cl)c(Cl)c1O2` the value was “inactive”. For `O=P1(NCCCl)OCCCN1CCCl` (stereo not given) the value was “inactive”; for `CCCCc1c(C)nc(NCC)[nH]c1=O`, “inactive”; for `CNC(=O)Oc1cc(C)c(SC)c(C)c1`, “inactive”. On to `OC(c1ccc(F)cc1)(c1cncnc1)c1ccccc1Cl` (stereo not given), for which the outcome was inactive. For `CCCOC(=O)c1ccccc1C(=O)OCCC` the value was “inactive”; for `O=[N+]([O-])c1ccc(Cl)cc1`, “inactive”; for `O=[N+]([O-])O`, “inactive”.

Consider `COc1cccc2c1cc([N+](=O)[O-])c1c(C(=O)O)cc3c(c12)OCO3`, for which the result was inactive.

`[Cl][Sb]([Cl])[Cl]`: the result was inactive. For `[Cd+2].[Cl-].[Cl-]` the value was “inactive”; for `Cc1ccc(N(SC(F)(Cl)Cl)S(=O)(=O)N(C)C)cc1`, “inactive”; for `O=C1C=CC(=O)C=C1`, “inactive”. For `CC(C)(C)OOC(C)(C)C#CC(C)(C)OOC(C)(C)C` the value was “inactive”; for `O=C(NC(=O)c1c(F)cccc1F)Nc1ccc(Oc2ccc(C(F)(F)F)cc2Cl)cc1F`, “inactive”; for `O=C(CCl)c1ccccc1`, “inactive”. The same measure for `CC(N)=S`: “inactive”. Turning to `[Cl-].[Cl-].[Cl-].[Fe+3]`, the result was inactive. For `CC(C)(C)C(O)C(Oc1ccc(-c2ccccc2)cc1)n1cncn1` (stereo not given) the value was “inactive”; for `O=S(=O)(c1ccccc1)c1ccccc1`, “inactive”. The same measure for `CCOP(=S)(OCC)Oc1cnc2ccccc2n1`: “inactive”; for `Cc1ccc2cc(C)ccc2c1`: “inactive”.

In the case of `OCCSSCCO`, the outcome was inactive.
